What was measured:
Assay in all cases: DAPPL (digital affinity profiling via proximity ligation, sequencing); 10 mM Tris-HCl pH 7.5, 50 mM NaCl, 1 mM DTT, 4% glycerol, room temperature, 30 min; GST-TFs on glutathione beads, 16-mer random dsDNA library, 0.1% formaldehyde crosslink after washing; high values mean tight binding
Details in all cases: protein: recombinant; tags: N-terminal GST; dsDNA, one strand shown
ELK1 = target: T1, ELK1 (Homo sapiens, UniProt P19419 1-428)
T1 sequence: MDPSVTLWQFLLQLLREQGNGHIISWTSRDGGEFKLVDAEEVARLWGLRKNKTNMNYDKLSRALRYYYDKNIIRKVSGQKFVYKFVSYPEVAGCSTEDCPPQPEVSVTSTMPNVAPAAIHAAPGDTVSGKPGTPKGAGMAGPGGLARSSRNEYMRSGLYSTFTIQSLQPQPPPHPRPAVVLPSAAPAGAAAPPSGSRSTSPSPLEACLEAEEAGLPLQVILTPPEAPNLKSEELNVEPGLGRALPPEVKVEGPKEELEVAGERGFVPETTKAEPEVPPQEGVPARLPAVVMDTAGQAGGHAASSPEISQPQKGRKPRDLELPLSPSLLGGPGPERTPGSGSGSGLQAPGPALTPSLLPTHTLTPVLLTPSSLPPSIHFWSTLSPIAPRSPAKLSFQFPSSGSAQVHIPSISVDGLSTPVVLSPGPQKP
How it was run: (§1)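 A tag-only sample was pooled with DNA-barcoded human transcription factors that had been expressed in yeast as GST fusions and captured on glutathione beads. The pools were incubated for 30 min at room temperature with 200 nmole of a random double-stranded 16-mer DNA library in Tris/NaCl/DTT/glycerol buffer, then washed, crosslinked with 0.1% formaldehyde, proximity-ligated (BsaI/T4 ligase, 1 h, 37 °C), PCR-amplified and sequenced on an Illumina NextSeq500. Binding signal is each hexamer's read frequency for a factor divided by its frequency for the tag-only sample.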

GABPA = target: T2, GABPA (Homo sapiens, UniProt Q06546 1-454)
T2 sequence: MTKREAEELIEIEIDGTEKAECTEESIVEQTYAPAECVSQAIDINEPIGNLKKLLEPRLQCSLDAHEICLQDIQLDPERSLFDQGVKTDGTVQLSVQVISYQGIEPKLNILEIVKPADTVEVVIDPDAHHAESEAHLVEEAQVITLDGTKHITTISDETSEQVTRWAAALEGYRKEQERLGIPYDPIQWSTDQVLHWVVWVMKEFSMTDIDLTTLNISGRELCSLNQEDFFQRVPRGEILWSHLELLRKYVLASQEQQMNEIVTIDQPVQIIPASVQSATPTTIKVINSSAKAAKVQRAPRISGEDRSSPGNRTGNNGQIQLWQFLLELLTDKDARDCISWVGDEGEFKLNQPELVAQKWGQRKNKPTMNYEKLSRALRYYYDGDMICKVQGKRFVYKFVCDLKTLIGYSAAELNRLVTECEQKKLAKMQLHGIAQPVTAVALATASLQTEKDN
How it was run: as §1

ERG = target: T3, ERG (Homo sapiens, UniProt P11308 1-479)
T3 sequence: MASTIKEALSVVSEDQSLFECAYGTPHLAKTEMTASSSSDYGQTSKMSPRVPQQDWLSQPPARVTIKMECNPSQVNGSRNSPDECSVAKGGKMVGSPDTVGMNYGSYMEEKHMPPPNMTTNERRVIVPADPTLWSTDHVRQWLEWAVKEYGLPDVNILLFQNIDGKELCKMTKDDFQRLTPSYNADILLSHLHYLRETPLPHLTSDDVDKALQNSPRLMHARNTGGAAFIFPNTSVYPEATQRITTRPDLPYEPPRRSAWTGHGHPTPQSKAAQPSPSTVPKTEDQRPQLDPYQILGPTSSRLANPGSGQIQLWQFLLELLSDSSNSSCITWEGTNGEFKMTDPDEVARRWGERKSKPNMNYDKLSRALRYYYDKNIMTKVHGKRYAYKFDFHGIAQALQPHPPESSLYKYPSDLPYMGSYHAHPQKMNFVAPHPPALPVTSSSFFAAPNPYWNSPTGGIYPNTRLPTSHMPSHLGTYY
How it was run: as §1

ELF1 = ELF1 (Homo sapiens, UniProt P32519 1-619)
Sequence of ELF1 (P32519 whole entry): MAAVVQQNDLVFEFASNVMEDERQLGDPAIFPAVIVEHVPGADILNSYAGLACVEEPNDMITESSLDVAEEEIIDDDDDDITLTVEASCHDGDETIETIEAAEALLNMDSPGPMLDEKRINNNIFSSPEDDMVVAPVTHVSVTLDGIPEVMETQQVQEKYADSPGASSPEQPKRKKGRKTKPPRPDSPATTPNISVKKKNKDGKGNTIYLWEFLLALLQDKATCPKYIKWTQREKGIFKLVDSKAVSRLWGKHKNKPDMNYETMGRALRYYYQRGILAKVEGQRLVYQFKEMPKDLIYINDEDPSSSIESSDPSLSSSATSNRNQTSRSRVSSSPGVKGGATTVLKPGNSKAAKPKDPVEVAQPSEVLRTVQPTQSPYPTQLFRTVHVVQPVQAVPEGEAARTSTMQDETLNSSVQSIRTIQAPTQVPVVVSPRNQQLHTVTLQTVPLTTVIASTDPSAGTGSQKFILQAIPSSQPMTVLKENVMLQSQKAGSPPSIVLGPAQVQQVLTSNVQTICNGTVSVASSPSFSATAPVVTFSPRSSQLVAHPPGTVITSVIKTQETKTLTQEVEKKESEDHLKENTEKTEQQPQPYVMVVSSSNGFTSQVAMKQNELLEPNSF
How it was run: as §1

EHF = target: T4, EHF (Homo sapiens, UniProt Q9NZC4 1-300)
T4 sequence: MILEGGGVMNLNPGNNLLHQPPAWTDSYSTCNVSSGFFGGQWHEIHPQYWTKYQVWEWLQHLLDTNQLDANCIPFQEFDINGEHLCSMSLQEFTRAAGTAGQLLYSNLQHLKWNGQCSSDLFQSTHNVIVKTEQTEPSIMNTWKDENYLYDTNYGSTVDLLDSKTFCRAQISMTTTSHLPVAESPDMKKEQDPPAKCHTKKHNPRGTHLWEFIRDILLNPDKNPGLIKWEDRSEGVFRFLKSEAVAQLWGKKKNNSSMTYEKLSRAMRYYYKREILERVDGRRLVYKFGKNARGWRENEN
How it was run: as §1

SPIB = SPIB (Homo sapiens, UniProt Q01892 1-262)
Sequence of SPIB (Q01892 whole entry): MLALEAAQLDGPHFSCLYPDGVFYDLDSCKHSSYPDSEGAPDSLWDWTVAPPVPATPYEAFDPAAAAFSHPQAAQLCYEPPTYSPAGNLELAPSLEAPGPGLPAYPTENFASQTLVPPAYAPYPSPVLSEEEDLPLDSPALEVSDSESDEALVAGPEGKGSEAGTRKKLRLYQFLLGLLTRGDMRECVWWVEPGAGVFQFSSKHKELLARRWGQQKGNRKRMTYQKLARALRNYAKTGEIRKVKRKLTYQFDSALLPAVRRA
How it was run: as §1

FEV = target: T5, FEV (Homo sapiens, UniProt Q99581 1-238)
T5 sequence: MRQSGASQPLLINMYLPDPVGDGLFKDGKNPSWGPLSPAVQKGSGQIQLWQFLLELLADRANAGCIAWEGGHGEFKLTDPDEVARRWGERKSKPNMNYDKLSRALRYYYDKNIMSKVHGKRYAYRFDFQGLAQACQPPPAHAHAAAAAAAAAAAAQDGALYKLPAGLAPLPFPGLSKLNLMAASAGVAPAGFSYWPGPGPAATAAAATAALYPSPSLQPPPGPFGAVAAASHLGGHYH
How it was run: as §1

ETV5 = ETV5 (Homo sapiens, UniProt P41161 1-510)
Sequence of ETV5 (P41161 whole entry): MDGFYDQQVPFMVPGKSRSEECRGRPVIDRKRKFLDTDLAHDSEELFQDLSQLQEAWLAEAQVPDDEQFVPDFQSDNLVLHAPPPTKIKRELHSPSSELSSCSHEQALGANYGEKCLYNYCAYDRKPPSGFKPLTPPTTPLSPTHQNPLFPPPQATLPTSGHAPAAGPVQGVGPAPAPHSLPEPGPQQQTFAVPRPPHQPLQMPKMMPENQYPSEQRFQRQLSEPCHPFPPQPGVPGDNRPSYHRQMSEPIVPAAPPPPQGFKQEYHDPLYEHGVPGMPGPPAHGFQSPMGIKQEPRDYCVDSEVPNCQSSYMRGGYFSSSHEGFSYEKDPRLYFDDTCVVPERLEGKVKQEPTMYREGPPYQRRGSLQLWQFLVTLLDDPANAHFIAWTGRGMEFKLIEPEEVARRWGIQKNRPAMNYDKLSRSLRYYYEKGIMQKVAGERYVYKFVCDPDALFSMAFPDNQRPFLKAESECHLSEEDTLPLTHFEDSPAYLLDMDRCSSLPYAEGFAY
How it was run: as §1

ELF4 = ELF4 (Homo sapiens, UniProt Q99607 1-663)
Sequence of ELF4 (Q99607 whole entry): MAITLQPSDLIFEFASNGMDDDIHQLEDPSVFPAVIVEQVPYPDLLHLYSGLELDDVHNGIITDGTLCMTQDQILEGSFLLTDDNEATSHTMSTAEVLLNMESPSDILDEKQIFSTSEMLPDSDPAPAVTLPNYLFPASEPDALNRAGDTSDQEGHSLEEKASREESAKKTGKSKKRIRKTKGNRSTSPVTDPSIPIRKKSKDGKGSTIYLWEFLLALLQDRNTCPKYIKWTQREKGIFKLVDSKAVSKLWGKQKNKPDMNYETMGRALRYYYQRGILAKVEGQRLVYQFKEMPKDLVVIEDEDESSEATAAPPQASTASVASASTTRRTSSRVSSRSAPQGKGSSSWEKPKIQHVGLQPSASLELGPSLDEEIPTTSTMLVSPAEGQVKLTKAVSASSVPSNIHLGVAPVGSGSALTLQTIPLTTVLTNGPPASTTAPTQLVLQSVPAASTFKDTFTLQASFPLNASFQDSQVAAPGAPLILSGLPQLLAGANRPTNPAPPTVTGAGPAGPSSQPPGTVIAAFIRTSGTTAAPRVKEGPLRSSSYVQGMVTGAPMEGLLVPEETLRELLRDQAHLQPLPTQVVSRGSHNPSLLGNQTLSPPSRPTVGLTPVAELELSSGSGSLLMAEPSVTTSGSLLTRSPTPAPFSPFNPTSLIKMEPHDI
How it was run: as §1

ELK4 = target: T6, ELK4 (Homo sapiens, UniProt P28324-2 1-405)
T6 sequence: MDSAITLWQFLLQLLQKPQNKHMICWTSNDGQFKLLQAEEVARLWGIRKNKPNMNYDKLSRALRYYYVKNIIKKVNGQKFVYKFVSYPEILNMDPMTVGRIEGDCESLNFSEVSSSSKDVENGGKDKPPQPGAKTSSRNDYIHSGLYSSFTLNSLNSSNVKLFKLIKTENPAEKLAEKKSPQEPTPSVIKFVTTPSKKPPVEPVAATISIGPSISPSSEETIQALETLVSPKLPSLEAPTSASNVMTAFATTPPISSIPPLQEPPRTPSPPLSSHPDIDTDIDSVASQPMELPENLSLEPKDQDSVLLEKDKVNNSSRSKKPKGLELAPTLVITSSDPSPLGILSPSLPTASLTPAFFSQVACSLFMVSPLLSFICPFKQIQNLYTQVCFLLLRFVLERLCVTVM
How it was run: as §1

ETV2 = target: T7, ETV2 (Homo sapiens, UniProt O00321 1-342)
T7 sequence: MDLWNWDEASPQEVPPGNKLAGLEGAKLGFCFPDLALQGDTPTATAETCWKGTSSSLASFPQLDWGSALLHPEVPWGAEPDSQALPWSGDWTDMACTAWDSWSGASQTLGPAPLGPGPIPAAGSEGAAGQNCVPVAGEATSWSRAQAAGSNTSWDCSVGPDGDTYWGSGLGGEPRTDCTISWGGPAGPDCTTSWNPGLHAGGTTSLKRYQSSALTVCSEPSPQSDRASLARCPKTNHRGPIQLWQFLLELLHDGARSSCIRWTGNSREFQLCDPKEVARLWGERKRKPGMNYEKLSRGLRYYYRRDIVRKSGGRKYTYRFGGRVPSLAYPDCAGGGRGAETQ
How it was run: as §1

ELF3 = target: T8, ELF3 (Homo sapiens, UniProt P78545 1-371)
T8 sequence: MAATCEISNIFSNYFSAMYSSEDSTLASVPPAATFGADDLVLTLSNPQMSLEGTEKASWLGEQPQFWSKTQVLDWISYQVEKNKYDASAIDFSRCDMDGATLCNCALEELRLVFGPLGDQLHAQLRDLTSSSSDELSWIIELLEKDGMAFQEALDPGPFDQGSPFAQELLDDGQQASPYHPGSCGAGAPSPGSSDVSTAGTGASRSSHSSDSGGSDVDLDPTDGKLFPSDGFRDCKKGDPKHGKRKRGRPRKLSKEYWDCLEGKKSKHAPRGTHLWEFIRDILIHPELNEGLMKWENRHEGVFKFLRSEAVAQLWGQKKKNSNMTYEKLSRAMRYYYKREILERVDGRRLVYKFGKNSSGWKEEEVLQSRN
How it was run: as §1

ETV1 = ETV1 (Homo sapiens, UniProt P50549 1-477)
Sequence of ETV1 (P50549 whole entry): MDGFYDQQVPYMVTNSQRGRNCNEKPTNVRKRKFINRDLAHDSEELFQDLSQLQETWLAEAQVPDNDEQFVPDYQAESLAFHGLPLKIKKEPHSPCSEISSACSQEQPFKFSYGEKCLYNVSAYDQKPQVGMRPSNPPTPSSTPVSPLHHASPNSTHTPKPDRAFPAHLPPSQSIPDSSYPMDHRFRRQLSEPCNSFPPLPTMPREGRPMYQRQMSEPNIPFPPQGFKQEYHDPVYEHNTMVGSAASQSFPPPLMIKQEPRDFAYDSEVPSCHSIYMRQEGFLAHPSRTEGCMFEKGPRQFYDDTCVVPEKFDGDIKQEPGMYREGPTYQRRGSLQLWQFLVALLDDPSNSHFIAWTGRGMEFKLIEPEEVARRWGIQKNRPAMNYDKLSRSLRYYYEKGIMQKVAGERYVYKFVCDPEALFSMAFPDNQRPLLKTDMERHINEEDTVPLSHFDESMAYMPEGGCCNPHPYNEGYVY
How it was run: as §1

ETV3L = target: T9, ETV3L (Homo sapiens, UniProt Q6ZN32 1-361)
T9 sequence: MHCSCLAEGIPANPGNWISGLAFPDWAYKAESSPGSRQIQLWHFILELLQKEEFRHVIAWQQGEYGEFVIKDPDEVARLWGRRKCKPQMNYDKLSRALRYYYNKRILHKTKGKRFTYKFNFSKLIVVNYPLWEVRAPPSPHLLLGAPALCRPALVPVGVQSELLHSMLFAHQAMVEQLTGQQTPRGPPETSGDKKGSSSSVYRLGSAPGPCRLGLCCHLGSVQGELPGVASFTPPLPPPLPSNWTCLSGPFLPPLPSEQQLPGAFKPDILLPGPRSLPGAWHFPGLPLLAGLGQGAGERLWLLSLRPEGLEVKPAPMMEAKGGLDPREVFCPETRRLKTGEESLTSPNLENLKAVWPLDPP
How it was run: as §1

ETS2 = target: T10, ETS2 (Homo sapiens, UniProt P15036 1-469)
T10 sequence: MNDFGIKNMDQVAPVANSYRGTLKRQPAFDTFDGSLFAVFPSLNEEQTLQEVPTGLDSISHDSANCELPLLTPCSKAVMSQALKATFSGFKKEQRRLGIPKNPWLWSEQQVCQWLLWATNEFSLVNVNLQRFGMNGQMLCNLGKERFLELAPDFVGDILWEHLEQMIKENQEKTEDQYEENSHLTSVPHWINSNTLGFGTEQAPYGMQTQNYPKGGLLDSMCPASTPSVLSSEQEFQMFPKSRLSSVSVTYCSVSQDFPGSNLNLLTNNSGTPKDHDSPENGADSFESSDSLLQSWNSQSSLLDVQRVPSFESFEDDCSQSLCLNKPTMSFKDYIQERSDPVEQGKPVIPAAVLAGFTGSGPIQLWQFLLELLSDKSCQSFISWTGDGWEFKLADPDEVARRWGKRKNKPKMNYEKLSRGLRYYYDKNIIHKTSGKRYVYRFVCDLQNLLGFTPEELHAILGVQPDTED
How it was run: as §1

SPDEF = target: T11, SPDEF (Homo sapiens, UniProt O95238 1-335)
T11 sequence: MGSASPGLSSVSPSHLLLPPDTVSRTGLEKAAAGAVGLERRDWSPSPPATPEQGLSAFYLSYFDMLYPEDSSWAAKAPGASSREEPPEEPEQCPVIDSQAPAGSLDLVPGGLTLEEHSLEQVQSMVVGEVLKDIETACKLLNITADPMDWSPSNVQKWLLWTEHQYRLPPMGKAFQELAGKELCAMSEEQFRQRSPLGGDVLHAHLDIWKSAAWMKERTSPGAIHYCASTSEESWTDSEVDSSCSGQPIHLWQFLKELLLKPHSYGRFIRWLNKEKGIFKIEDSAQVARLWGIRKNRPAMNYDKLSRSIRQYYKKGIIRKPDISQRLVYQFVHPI
How it was run: as §1

ETV3 = target: T12, ETV3 (Homo sapiens, UniProt P41162-2 1-143)
T12 sequence: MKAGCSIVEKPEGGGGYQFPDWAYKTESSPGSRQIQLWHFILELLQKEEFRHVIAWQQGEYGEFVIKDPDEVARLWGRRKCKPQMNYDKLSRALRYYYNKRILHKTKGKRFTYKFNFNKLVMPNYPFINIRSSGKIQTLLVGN
How it was run: as §1

ETV6 = ETV6 (Homo sapiens, UniProt P41212 1-452)
Sequence of ETV6 (P41212 whole entry): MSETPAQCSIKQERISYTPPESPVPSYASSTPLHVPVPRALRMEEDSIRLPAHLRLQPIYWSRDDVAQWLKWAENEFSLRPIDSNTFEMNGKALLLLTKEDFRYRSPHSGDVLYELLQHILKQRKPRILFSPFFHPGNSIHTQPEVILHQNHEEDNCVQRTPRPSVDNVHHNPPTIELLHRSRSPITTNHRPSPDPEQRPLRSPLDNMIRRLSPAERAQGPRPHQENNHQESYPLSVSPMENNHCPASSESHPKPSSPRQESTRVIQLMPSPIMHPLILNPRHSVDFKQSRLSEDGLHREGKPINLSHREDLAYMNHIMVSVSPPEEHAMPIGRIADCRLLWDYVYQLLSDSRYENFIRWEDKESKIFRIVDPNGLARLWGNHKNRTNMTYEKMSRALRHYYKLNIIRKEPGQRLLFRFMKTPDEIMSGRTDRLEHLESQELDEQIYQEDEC
How it was run: as §1

Sequence: ACACGC
- binding signal (ELK1): 1.06 fold enrichment (6-mer frequency, TF over GST control)
- binding signal (GABPA): 1.13 fold enrichment (6-mer frequency, TF over GST control)
- binding signal (ERG): 1.15 fold enrichment (6-mer frequency, TF over GST control)
- binding signal (ELF1): 1.17 fold enrichment (6-mer frequency, TF over GST control)
- binding signal (EHF): 1.08 fold enrichment (6-mer frequency, TF over GST control)
- binding signal (SPIB): 1.1 fold enrichment (6-mer frequency, TF over GST control)
- binding signal (FEV): 1.09 fold enrichment (6-mer frequency, TF over GST control)
- binding signal (ETV5): 1.1 fold enrichment (6-mer frequency, TF over GST control)
- binding signal (ELF4): 1.15 fold enrichment (6-mer frequency, TF over GST control)
- binding signal (ELK4): 1.26 fold enrichment (6-mer frequency, TF over GST control)
- binding signal (ETV2): 1.19 fold enrichment (6-mer frequency, TF over GST control)
- binding signal (ELF3): 1.11 fold enrichment (6-mer frequency, TF over GST control)
- binding signal (ETV1): 1.11 fold enrichment (6-mer frequency, TF over GST control)
- binding signal (ETV3L): 1.07 fold enrichment (6-mer frequency, TF over GST control)
- binding signal (ETS2): 1.05 fold enrichment (6-mer frequency, TF over GST control)
- binding signal (SPDEF): 1.08 fold enrichment (6-mer frequency, TF over GST control)
- binding signal (ETV3): 1.13 fold enrichment (6-mer frequency, TF over GST control)
- binding signal (ETV6): 1.13 fold enrichment (6-mer frequency, TF over GST control)
